Measured values from PubChem BioAssay (EPA / NIEHS).
Inconclusive results are not listed. Active and inactive are the calls of the source. How the source made its calls: active means hit-call score of the fitted dose curve at least 0.9, where 1 is the maximum; inconclusive means response in the unintended direction; inactive means score below 0.9.

What follows are compounds tested against Retinoic acid receptor RXR-alpha (Homo sapiens) (UniProt P19793) (assay: ATG_RXRa_TRANS: Attagene TRANS-FACTORIAL HepG2 Assay for human Retinoid X Receptor alpha (RXRa) (AID 2283012)).
Experimental: ATG_TRANS is a cell-based, multiplexed-readout assay that uses HepG2, a human liver cell line, with measurements taken at 24 hours after chemical dosing in a 24-well plate.ATG_RXRa_TRANS is one of 30 assay component(s) measured or calculated from the ATG_TRANS assay. It is designed to make measurements of mRNA induction, a form of inducible reporter, as detected with fluorescence intensity signals by Reverse transcription polymerase chain reaction (RT-PCR) and Capillary electrophoresis technology.Data from the assay component ATG_RXRa_TRANS was analyzed into 1 assay endpoint. This assay endpoint, ATG_RXRa_TRANS, was analyzed in the positive analysis fitting direction relative to DMSO as the negative control and baseline of activity. Using a type of inducible reporter, measures of mRNA for gain-of-signal activity can be used to understand the reporter gene at the transcription factor-level as they relate to the gene RXRA. Furthermore, this assay endpoint can be referred to as a primary readout, because this assay has produced multiple assay endpoints where this one serves a reporter gene function. To generalize the intended target to other relatable targets, this assay endpoint is annotated to the nuclear receptor intended target family, where the subfamily is non-steroidal.
Human liver HepG2 cells are transiently transfected with multiple reporter transcription units (MRTUs) in 6-well plates using FuGene 6 reagent (Roche; 3 ml FuGene/1 mg DNA). The MRTU constructs are regulated by a cis-regulating element (promoter). […] A major difference between the CIS and TRANS system is that in CIS activities of endogenous TFs are measured, whereas the TRANS assay evaluates changes in activities of exogenous, chimeric NR-Gal4 proteins. […] At the end of 24 hour incubation, total RNA was isolated using TriZol reagent (Invitrogen). The isolated RNA is then reverse-transcribed using oligo(dT) primer and Mo-MLV reverse transcriptase (Invitrogen) with DNAse I (Ambion) treatment for 30 min. The one-tenth of the produced cDNA was amplified by PCR using Taq DNA polymerase (Invitrogen) and two reporter sequence-specific primers. The PCR products were fluorescently labeled by primer extension with 6-arboxyfluorescein (6-FAM) 5'-labeled reporter sequence-specific primer (2 min at 95 C, 20 s at 68 C and 10 min at 72 C) and these products were digested with 5U of HpaI (New England Biolabs) for 2h at 37 C. The fragments were purified using Qiaquick PCR columns (Qiagen), analyzed on an ABI 3130xL genetic analyzer (Applied Biosystems) with peak positions identified by using a set of X-rhodamine (ROX)-labeled MapMarker1000 molecular weight standards (BioVentures). The raw capillary electrophoresis data was processed using Attagraph software (Attagene).

Retinoic acid receptor RXR-alpha (Homo sapiens), sequence (P19793 whole entry, looked up): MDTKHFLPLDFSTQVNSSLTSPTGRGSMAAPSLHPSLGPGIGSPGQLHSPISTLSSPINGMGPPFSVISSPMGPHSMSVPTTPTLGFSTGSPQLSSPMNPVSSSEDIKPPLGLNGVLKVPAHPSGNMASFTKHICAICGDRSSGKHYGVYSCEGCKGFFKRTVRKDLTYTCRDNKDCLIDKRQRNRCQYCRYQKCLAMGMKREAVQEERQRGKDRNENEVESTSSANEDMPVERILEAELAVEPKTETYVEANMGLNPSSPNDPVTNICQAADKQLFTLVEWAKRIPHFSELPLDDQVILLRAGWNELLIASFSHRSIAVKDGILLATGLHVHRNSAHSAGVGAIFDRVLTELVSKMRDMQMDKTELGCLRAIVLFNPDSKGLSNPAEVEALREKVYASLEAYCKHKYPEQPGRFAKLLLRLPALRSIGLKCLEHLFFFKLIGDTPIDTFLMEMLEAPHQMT

Compound	outcome	AC50
Nc1c(Cl)cc(Cl)cc1[N+](=O)[O-]	inactive	
C=CCN(CC=C)CC=C	inactive	
CCCCOC(=O)CCCCCCCC(=O)OCCCC	inactive	
Oc1c(Cl)cc(Cl)c(Cl)c1Cc1c(O)c(Cl)cc(Cl)c1Cl	inactive	
CC(=O)NCCO	inactive	
c1ccc(Oc2ccccc2)cc1	inactive	
CCCCCC(C)=O	inactive	
Cc1ccc(S(=O)(=O)Oc2ccc(N=Nc3ccc(-c4ccc(N=Nc5c(O)ccc6cc(S(=O)(=O)O)cc(S(=O)(=O)O)c56)c(C)c4)cc3C)cc2)cc1	inactive	
ClC(c1ccccc1)(c1ccccc1)c1ccccc1	inactive	
CC/C=C\CC/C=C/CO	inactive	
CC(C)C[C@H](NC(=O)OCC1c2ccccc2-c2ccccc21)C(=O)O	inactive	
CCCCCCCC(=O)OCC(O)CO (stereo not given)	inactive	
C=CC(=C)CCCC(C)(C)OC(C)=O	inactive	
CC1(C)C2=CCCC(C)(C)[C@]23CC[C@H]1C3	inactive	
Cc1[nH]c(=O)c(C#N)cc1-c1ccncc1	inactive	
CCCCN(CCCC)C(=O)N(CCCC)CCCC	inactive	
CCCCCCOC(=O)CCC	inactive	
C=CC(C)(O)CCC=C(C)C (stereo not given)	inactive	
CC1=NN(c2ccc(S(=O)(=O)O)cc2)C(=O)C1	inactive	
CC(C)(C)OC(=O)c1ccc(O)cc1	inactive	

Compound	outcome	AC50
C=C(C)[C@@H]1CC=C(C)C(=O)C1	inactive	
CCCCCCOCCOCCO	inactive	
CC(O)C1CCCCC1 (stereo not given)	inactive	
CSc1c(Cl)c(Cl)c(Cl)c(Cl)c1Cl		27.3 µM (active)
O=C1OC(=O)c2c(Br)c(Br)c(Br)c(Br)c21	inactive	
CCCCCCCCCCCCN1CCCCCC1=O	inactive	
C=Cc1ccncc1	inactive	
CC(C)(C)c1ccc(C(=O)O)cc1	inactive	
CC(C)CCOC(=O)c1ccccc1	inactive	
CC(=O)O[C@H]1C[C@@H]2CC[C@@]1(C)C2(C)C	inactive	
CCCCCCC(=O)c1ccccc1	inactive	
CCOC(=O)COC(=O)c1cc(Oc2ccc(C(F)(F)F)cc2Cl)ccc1[N+](=O)[O-]	inactive	
C=C(CC(=O)O)C(=O)O	inactive	
CCc1ncc(C)[nH]1	inactive	
CCOCCOCCOCC	inactive	
Nc1ccc(NCCO)c([N+](=O)[O-])c1	inactive	
CCCC(=O)c1ccccc1	inactive	
COc1cc(C(C)C)ccc1C	inactive	
CCCCCC(=O)CC	inactive	
CC(=O)C(C)O (stereo not given)	inactive	
